# Compound activity as filed in PubChem.
# This is a sample that favours compounds with a hit; in the whole collection about 0.95% have one here.
# RE007 growth inh: less growth of the S. pombe RE007 Vpr strain; Potency, µM (highest dose often 92.2 µM), without a hit: at the highest dose activity change, negative = less growth, actives largely listed as inhibitors; 0.21% of 360,000 active; S. pombe RE007 Vpr strain, BacTiter-Glo ATP luminescence, 24 h; AID 651644; active = well fitted falling curve with a large enough effect; inconclusive = small, poorly fitted or top-dose-only effect; inactive = no such curve, though single readings can be large or run the other way; also: nearly all actives have a fitted effect of over 50% in size
#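 Fission yeast RE007 carrying one integrated HIV-1 vpr copy, seeded at OD 0.01 in PMG+AL medium with 23 nL pinned compound. Grown 24 h at 30 degrees; viability read by BacTiter-Glo luminescence after 5 min.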
# FBPA Giardia inh: Giardia lamblia aldolase inhibition; A8B2U2; purified Giardia FBPA; Potency, µM (doses to about 59.6 µM), without a hit: at the top dose activity, negative = inhibition, actives largely listed as inhibitors; 0.71% of 290,000 active; AID 2451; also: nearly all actives have a fitted effect of over 55% in size
# Target sequence (A8B2U2 whole entry, looked up): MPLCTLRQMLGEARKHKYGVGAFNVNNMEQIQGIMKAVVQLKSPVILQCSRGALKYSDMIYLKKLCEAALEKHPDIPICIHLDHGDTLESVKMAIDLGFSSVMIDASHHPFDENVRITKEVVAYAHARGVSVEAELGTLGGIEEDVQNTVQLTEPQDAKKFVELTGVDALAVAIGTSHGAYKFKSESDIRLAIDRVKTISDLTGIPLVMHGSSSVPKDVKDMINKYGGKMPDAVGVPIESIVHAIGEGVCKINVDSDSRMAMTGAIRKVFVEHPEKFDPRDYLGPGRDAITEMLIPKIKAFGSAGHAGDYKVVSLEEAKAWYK
#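 40 nM FBPA preincubated 10 min at RT with compound (up to 57.5 uM final), then substrate plus GAPDH/TPI/NAD/arsenate coupling and diaphorase/resazurin added. Fluorescence read after 20 min at RT, 525/598 nm.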
# LmPK inhibitor: blocks Leishmania mexicana pyruvate kinase activity. Q27686. purified LmPK, Kinase-Glo ATP luminescence, 1 h. Potency, µM (top dose mostly 57.5 µM), without a hit: at the top dose activity change, negative = inhibition, actives largely listed as inhibitors. 0.37% of 290,000 active. AID 1721
#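 ATP generated from ADP (0.1 mM) and PEP (0.5 mM) by 0.1 nM LmPK over 1 h at room temperature (pH 7.2 imidazole buffer) was detected by coupled luciferase luminescence. Values were normalized to uninhibited and no-enzyme wells.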
# Tb PYK inh: blocks Trypanosoma brucei pyruvate kinase; 0.12% of 410,000 active; TbPYK enzyme, Kinase-Glo Plus ATP luminescence, 45 min; Potency, µM (series often up to 76.8 µM), for inactives: at the top dose activity, negative = inhibition, actives largely listed as inhibitors; Q57TT1; also: nearly all actives have a fitted effect of over 50% in size
#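 Luminescence from Kinase-Glo Plus, added after a 45-minute room-temperature reaction, served as the end-point read-out. The enzyme and substrate were preincubated with compound before ADP (130 uM final) initiated turnover. Concentration-effect curves came from normalized qHTS data.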
# The depositor's hits bear a star; ? = inconclusive; · = not tested or not shown; [ ] = dose if it differs, or a comment. Unless noted, calls follow the shape of the dose curve; as a rule, active = well fitted curve in the direction sought with a large enough effect; inconclusive = small, poorly fitted or top-dose-only effect, or another doubt; inactive = no such curve, though single readings can be large; an effect the other way counts as inactive or inconclusive. % is scaled to controls: 0 for no effect and ±100 for the full control effect; potency is read from the fitted curve at half-maximal effect.
SMILES,RE007 growth inh,FBPA Giardia inh,LmPK inhibitor,Tb PYK inh
O=C1CC(N2CCCCCC2)C(=O)N1c1ccc(F)cc1 (stereo unspecified),10µM*,3%,0%,-4%
Clc1nccnc1N/N=C/c1ccc(Br)cc1,-27%,?,18µM*,?
COc1ccc(NC(=O)c2ccco2)cc1N,-3%,40µM*,-12%,-14%
Brc1cc2[nH]cnc2c2ccccc12,-20%,18µM*,0%,-10%
Nn1c(Cc2ccccc2)n[nH]c1=S,8%,-16%,2%,-24%
C[N+](C)(CCCCCC[N+](C)(C)C1c2ccccc2-c2ccccc21)C1c2ccccc2-c2ccccc21,·,·,·,3%
CCOc1ccc2nc(NC(=O)c3ccoc3C)sc2c1,10µM*,-17%,13µM*,?
Cc1[nH]c2ccccc2c1C(=O)COC(=O)c1ccc([N+](=O)[O-])s1,63µM*,-17%,4%,-2%
Cc1ccccc1NC(=O)COC(=O)c1cc[n+]([O-])cc1,2%,·,·,-2%
CCN(C(=O)/C=C/c1ccc(OC)cc1)C1CCCCC1,-7%,4%,9%,-1%
O=C(COc1ccccc1O)N1CCN(C(=O)c2ccco2)CC1,-18%,0%,6%,1%
Fc1ccc(-c2c[nH]c(=S)n2Cc2ccccc2)cc1,25%,-3%,3.5µM*,?
N/C(=N\OC(=O)c1cccc(F)c1)c1ccccc1,-28%,-1%,16µM*,-25%
CCN(CC)CCN(Cc1cc2cc3c(cc2[nH]c1=O)OCO3)C(=S)NCC1CCCO1 (stereo unspecified),4%,3%,0%,3%
CN(C)CCCNC(=O)c1ccc(/C=N/O)nc1,22%,2%,-4%,-4%
N#Cc1cc(-c2ccccc2)nn1-c1ccccc1,-20%,?,25µM*,14µM*
Cc1cccc2cc(C#N)c(NCCNC(=O)COc3ccccc3)nc12,4%,16µM*,6%,-7%
Cc1ccc(S(=O)(=O)SCCCSS(=O)(=O)c2ccc(C)cc2)cc1,?,·,·,4µM*
O=C(CCl)c1ccc2c(c1)CCN2C(=O)C1CC1,·,-10%,-1%,·
CCCCCCc1ccc(C(=O)CCN(C)C)cc1,·,-1%,·,·
COCCn1c(NC(=S)NC(=O)C23CC4CC(CC(C4)C2)C3)cc(=O)[nH]c1=O,-6%,-12%,2%,-1%
CC(C)(C)c1cc(-c2n[nH]c(=S)n2-c2ccccc2F)n[nH]1,-12%,-17%,14µM*,?
N/C(=N\OC(=O)c1ccc(F)cc1)c1ccccc1,?,2%,7.9µM*,?
O=[N+]([O-])c1ccccc1S(=O)(=O)N1CCN(Cc2ccccc2)CC1,-2%,-30%,5%,-1%
Cc1cccc(/N=C/c2c(O)ccc3oc4c(c23)CCCC4)n1,-13%,-1%,2%,4%
SMILES,RE007 growth inh,FBPA Giardia inh,LmPK inhibitor,Tb PYK inh
O=C1CC(N2CCC(c3nc4ccccc4[nH]3)CC2)C(=O)N1c1cccc(F)c1 (stereo unspecified),40µM*,6%,-2%,-1%
O=C(Nc1ccccc1)N1CCCC2(CCN(S(=O)(=O)c3ccccc3)CC2)C1,·,-7%,·,-8%
Cc1ccc(-n2c(-c3ccc(Br)cc3)n[nH]c2=S)c(C)c1,11%,·,·,?
CC(C)n1c(-c2ccc(N(C)C)cc2)nc2ccccc21,-21%,10%,-8%,-15%
Cc1ccccc1-n1c(-c2ccncc2)n[nH]c1=S,-5%,?,32µM*,?
O=C1C(=O)c2cccc3cccc1c23,?,?,9%,-9%
Oc1ccc(N=Cc2ccc(-c3cccs3)s2)cc1,-8%,3.5µM*,-1%,-22%
CCN(CC)c1ccc2nc3ccc(N)cc3[n+](-c3ccccc3)c2c1,22µM*,·,·,?
CC(C)c1ccc(NS(=O)(=O)c2ccc3[nH]cc(C(=O)N4CCCC4)c(=O)c3c2)cc1,·,·,·,2%
O=C(COC(=O)c1ccccc1OCc1ccccc1Cl)NC1CCS(=O)(=O)C1 (stereo unspecified),3%,·,·,5%
COc1cccc(NC(=O)c2ccc3c(c2)OCO3)c1,?,4%,-29%,-28%
Cc1ccc(C(=O)O/N=C(\N)c2nonc2N)cc1,?,1%,4µM*,?
O=C(CSc1ccc(-c2ccco2)nn1)N1CCCCC1,-7%,13µM*,-6%,-8%
O=c1cccccc1NCc1ccccc1,-15%[3.69 µM],8.9µM*,-8%,·
CN(C)c1ccc(C(C[N+](=O)[O-])c2c(N)n(C)c(=O)n(C)c2=O)c(F)c1C#N (stereo unspecified),?,-1%,-4%,-5%
CC1(C)CC(=O)C(C=NCCN2CCN(C3CC(=O)N(c4ccc(Cl)c(Cl)c4)C3=O)CC2)=C(O)C1 (stereo unspecified),10µM*,1%,4%,5%
COc1ccc(Cl)cc1-c1n[nH]c(=S)n1C1CCCCC1,11%,9%,7.1µM*,?
Cc1cccc(-n2c(-c3ccncc3)n[nH]c2=S)c1C,0%,-26%,?,?
O=C(CCCc1ccccc1)N1CCN(C2CCCCC2)CC1,5%,12%,-4%,-2%
CCOC(=O)C1CCCN(C2CC(=O)N(c3cccc(C)c3)C2=O)C1 (stereo unspecified),25µM*,-21%,1%,4%
Cc1cc(C(=O)OCC(=O)N2CCC(c3ccccc3)=N2)ccc1[N+](=O)[O-],0%,·,·,-1%
CC(C)C(=O)NC(c1ccco1)c1ccc2cccnc2c1O (stereo unspecified),-25%,?,1%,-10%
Cc1cc(C(=O)COC(=O)c2cccc(O)c2)c(C)n1C1CC1,14%,·,·,0%
Cc1ccccc1CNC(=O)CN1C(=O)CCCc2ccccc21,·,·,·,-9%
O=C1C=C(NCc2ccccc2)c2ccccc2C1=O,?,1.3µM*,-1%,3%
O=C1C(Cl)=C(NCCc2ccccc2)C(=O)c2ccccc21,6.3µM*,·,·,?
CC(C)S(=O)(=O)NC(=O)C1(C)CCN1C(=O)Cc1ccccc1 (stereo unspecified),10%,·,·,-4%
Cc1cccc(N2CSC3=C(C#N)C(c4ccc(C)o4)CC(=O)N3C2)c1 (stereo unspecified),·,?,2%,·
